Experimental data published in PubChem BioAssay AID686979 (National Center for Advancing Translational Sciences (NCATS), 2013).
Several values for one entry are separate records, joined by “and”; a condition that tells them apart may be missing. Identical values can stand only once. Screen size: about 420,000 compounds; about 50,000 (12%) were called active. Inconclusive results (about 26%) are left out. Only a selection was taken, and actives are over-represented in it overall. A number with no mark means an inactive call. The call rests on the fitted dose curve; in most records, active means well fitted inhibition curve with a large enough effect; inconclusive means small, poorly fitted or top-dose-only effect; inactive means flat fitted curve, though single readings scatter.
On the % scale 0 is the no-effect control and ±100 the full control effect; potency means the concentration at half of the fitted maximal effect.

Test: qHTS for Inhibitors of human tyrosyl-DNA phosphodiesterase 1 (TDP1): qHTS in cells in presence of CPT; further: nearly all actives have a fitted effect of over 55% in size
Conditions: chicken DT40 Tdp1-/-;hTDP1 cells + 20 nM CPT, ATP luminescence, 48 h; series mostly up to 46.2 µM; activity change, negative = growth inhibition: at the top concentration
Summary of the method: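 Chicken DT40 Tdp1-/- cells complemented with human TDP1, 400 cells/well, exposed to compounds plus 20 nM camptothecin for at least 48 h at 37 C; viability read as ATP content by CellTiter-Glo luminescence.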
For `COC(=O)CN(CCCl)P1(=O)OCCCN1CCCl` (centres undefined), the “activity change, negative = growth inhibition” value was 6.16%.
In the case of `COc1ccc2cc1Oc1ccc(cc1)C[C@H]1c3cc(c(OC)cc3CCN1C)Oc1c(O)c(OC)cc3c1[C@H](C2)N(C)CC3`, the Potency is reported as 8.2 µM (active).
With `COP(=O)(OC)C(NC(=O)c1ccc(C)cc1)C(Cl)(Cl)Cl` (centres undefined) the “activity change, negative = growth inhibition” value was 8.53%.
In the case of `COc1ccccc1-n1c(O)c(C=NC2CC2)c(=O)[nH]c1=O`, the “activity change, negative = growth inhibition” value is reported as -2.73%.
In the case of `COc1ccc(N=Cc2c(O)n(C)c(=O)[nH]c2=O)cc1`, the Potency is reported as “inactive”.
For `CCOC(=O)C(O)(c1ccc(N)c(OC)c1)C(F)(F)F` (centres undefined), the “activity change, negative = growth inhibition” value was 1.36%.
With `COc1ccc(Br)cc1CNCCc1cccc(Cl)c1` the Potency was 18.4 µM (active).
For `COc1ccccc1C(=O)N[C@@H]1c2ccccc2C2(CCN(Cc3nc(C(C)C)cs3)CC2)[C@H]1O`, the Potency was 2.06 µM (active).
In the case of `COC(=O)N1C(c2ccccc2)C1c1ccccc1` (centres undefined), the “activity change, negative = growth inhibition” value is reported as 1.25%.
In the case of `CC[N+](C)(CC)CCC[n+]1c(-c2ccccc2)c2cc(N)ccc2c2ccc(N)cc21`, the Potency is reported as 2.58 µM (active).
For `Cc1cc(C=C2C(=O)NC(=O)NC2=O)c(C)n1-c1ccncc1`, the “activity change, negative = growth inhibition” value was -1.71%.
For `C[C@@H]1CC[C@@]2(OC1)O[C@H]1C[C@H]3[C@@H]4CC=C5C[C@@H](O)[C@H](O)C[C@]5(C)C4CC[C@]3(C)[C@H]1[C@@H]2C` (some centres undefined), the Potency was 20.6 µM (active).
In the case of `O=C(CCC(=O)N1C[C@H]2C[C@@H](C1)c1cccc(=O)n1C2)NCc1ccccc1C(F)(F)F`, the “activity change, negative = growth inhibition” value is reported as -3.15%.
For `CCCCCn1c(=O)c(C(=O)NCc2ccccn2)c(O)c2ccccc21`, the Potency was 20.6 µM (active).
In the case of `C[C@]12CCC3C(CC[C@H]4C[C@@H](O)CC[C@]34C)C1C[C@@H](O)[C@H]2O` (some centres undefined), the “activity change, negative = growth inhibition” value is reported as 10.8%.
For `CCC1(c2ccccc2)C(=O)NC(=O)N(C)C1=O` (centres undefined), the “activity change, negative = growth inhibition” value was 13.2%.
In the case of `CC1=CC(=O)C2=C(C)C[C@H](O)[C@H]3[C@H](C)C(=O)O[C@@H]3C12` (some centres undefined), the “activity change, negative = growth inhibition” value is reported as -1.15%.
For `COC(=O)C1=C(c2cc3ccccc3s2)C[C@@H]2CC[C@H]1N2C(=O)NCCO`, the “activity change, negative = growth inhibition” value was -29.3%.
With `COc1ccc(C2Oc3c(I)c(OC)cc(OC)c3CC2O)cc1OC` (centres undefined) the “activity change, negative = growth inhibition” value was -8.1%.
In the case of `OC(CNC1CCCCC1)c1ccccc1` (centres undefined), the “activity change, negative = growth inhibition” value is reported as -3.92%.
In the case of `COC(=O)C1=C(c2ccc(C(C)=O)cc2)C[C@@H]2CC[C@H]1N2C(=O)NCCNC(C)=O`, the “activity change, negative = growth inhibition” value is reported as 4.65%.
In the case of `c1ccc(C(CN2CCCCC2)c2ccccc2)cc1`, the Potency is reported as “inactive”.
With `NC(=O)Cn1cc(C(=O)c2ccccc2F)c2ccccc21` the “activity change, negative = growth inhibition” value was -3.53%.
For `Cc1ccc(Cn2c(C)c3cnn(CC(=O)N4CCC5(CC4)OCCO5)c(=O)c3c2C)cc1`, the Potency was 20.6 µM (active).
For `Cc1nn(Cc2ccccc2Cl)c(Cl)c1C(=O)OC(C(=O)NC(N)=O)C(C)C` (centres undefined), the “activity change, negative = growth inhibition” value was -2.59%.
With `Cc1ccc(C(C)C)c(OCC(=O)N2CCN(CC(=O)N3CCOCC3)CC2)c1` the “activity change, negative = growth inhibition” value was 1.32%.
For `CN1CC[C@H](c2c(O)cc(O)c3c(=O)cc(-c4ccccc4Cl)oc23)[C@H](O)C1`, the Potency was 0.0944 µM (active).
For `c1cc2c(c(NC3=NCCCS3)c1)CCCC2`, the “activity change, negative = growth inhibition” value was -5.68%.
In the case of `CCCCCCN=C(CC)c1c(O)n(CCCC)c(=O)[nH]c1=O`, the Potency is reported as 14.6 µM (active).
With `Cc1ccc(Cn2nnnc2CN2CCC(n3nnc4ccccc43)CC2)cc1` the “activity change, negative = growth inhibition” value was -24.7%.
With `CCN(CC)CCOC(=O)c1cc2cc(COC)ccc2o1` the “activity change, negative = growth inhibition” value was -2.18%.
With `c1ccc2sc(SNC3CCCCC3)nc2c1` the “activity change, negative = growth inhibition” value was -13.8%.
In the case of `CN(Cc1cccc2ncccc12)C(=O)c1cnn(-c2nccc(-c3ccccc3F)n2)c1C1CC1`, the Potency is reported as 5.17 µM (active).
In the case of `CC(=O)c1ccc(OC(NC(=O)Cc2ccccc2)C(Cl)(Cl)Cl)cc1` (centres undefined), the “activity change, negative = growth inhibition” value is reported as -22.9%.
For `Cc1ccc(-n2c(O)c(C=NCC3CCCO3)c(=O)[nH]c2=O)c(C)c1` (centres undefined), the “activity change, negative = growth inhibition” value was -8.29%.
In the case of `O=C(O)C1CSC(c2cccnc2)N1` (centres undefined), the “activity change, negative = growth inhibition” value is reported as 1.64%.
With `COP(=O)(NS(=O)(=O)c1ccccc1)OC` the “activity change, negative = growth inhibition” value was 2.59%.
For `C#C[C@]1(OC(=O)CCCCCC)CC[C@H]2[C@@H]3CCC4=CC(=O)CC[C@@H]4[C@H]3CC[C@@]21C`, the “activity change, negative = growth inhibition” value was 12.4%.
For `CCc1nnc(NS(=O)(=O)c2ccc(N=Cc3c(O)n(-c4ccccc4)c(=O)[nH]c3=O)cc2)s1`, the “activity change, negative = growth inhibition” value was -0.935%.
For `CC1=CC(=Cc2sc3ccccc3[n+]2C)C=C(C)O1`, the Potency was 0.164 µM (active).
With `CC1=C2C(=O)C3C(CC=C4CC(OC5OC(O)C(O)C(O)C5CO)CCC43C)C2CCC12OC1CC(C)CNC1C2C` (centres undefined) the “activity change, negative = growth inhibition” value was 2.43%.
With `O=C(Cc1ccc(Cl)cc1)NCCN1CCN(C(=O)Cc2ccc(Cl)cc2)CC1` the “activity change, negative = growth inhibition” value was -25.6%.
For `Cc1ccsc1C(=O)C1CCCN(Cc2ccc(O)cc2)C1` (centres undefined), the “activity change, negative = growth inhibition” value was 0.994%.
In the case of `CC(C)(C)c1ccc(S(=O)(=O)Nc2ccc(O)c(Sc3nc4ccccc4s3)c2)cc1`, the Potency is reported as 18.4 µM (active).
With `C[C@@]12CCC3C(CC[C@@H]4CC(O)CC[C@@]34C)C1CCC2O` (some centres undefined) the “activity change, negative = growth inhibition” value was -0.552%.
In the case of `O=c1[nH]c(O)c(C=Nc2cc(F)cc(F)c2)c(=O)[nH]1`, the “activity change, negative = growth inhibition” value is reported as 1.21%.
With `Clc1cccc(Cl)c1Cl` the “activity change, negative = growth inhibition” value was -1.37%.
In the case of `CN(C)/C=C(\C=[N+](C)C)c1[nH]ncc1[N+](=O)[O-]`, the “activity change, negative = growth inhibition” value is reported as 2.42%.
With `CC(C)(Cc1c[nH]c2ccc(Cl)cc12)NCCOc1ccccc1OCC1CC1` the Potency was 21.1 µM (active) and 6.51 µM (active).
For `C/C(CCc1c[nH]c2ccccc12)=N\O`, the “activity change, negative = growth inhibition” value was -8.5%.
For `c1ccc(CCN2CCC3(CC2)OCCO3)cc1`, the “activity change, negative = growth inhibition” value was 5.99%.
For `CC(=O)c1c(O)c(C)c(O)c(Cc2c(O)c3c(c(C(=O)/C=C\c4ccccc4)c2O)OC(C)(C)C=C3)c1O`, the Potency was 13.3 µM (active).
With `O=C1NCN(c2ccccc2)C12CCN(C(c1cccs1)c1nnnn1C1CCCCC1)CC2` (centres undefined) the Potency was 16.4 µM (active).
In the case of `CN1CCC(N(C)Cc2cccnc2)CC1`, the “activity change, negative = growth inhibition” value is reported as 10.3%.
With `C=CCN1C(=O)C2(C(C(=O)OCC)=C(N)Oc3c2c(=O)oc2ccccc32)c2ccccc21` (centres undefined) the “activity change, negative = growth inhibition” value was -19.5%.
In the case of `O=C(NCC(c1cccnc1)N1CCN(c2ccccc2)CC1)Oc1ccccc1` (centres undefined), the Potency is reported as “inactive”.
In the case of `CCC/C(=N\O)c1c[nH]c2ccccc12`, the “activity change, negative = growth inhibition” value is reported as -27.1%.
For `CN(C)C(=O)Oc1ccc(OCc2cccc[n+]2C)cc1`, the “activity change, negative = growth inhibition” value was 10.1%.
For `Nc1ccc(Cc2ccc(N)c(Cl)c2)cc1Cl`, the “activity change, negative = growth inhibition” value was -10.3%.
With `COC1CC(OC2CC[C@@]3(C=O)C4CC[C@]5(C)C(C6=CC(=O)OC6)CC[C@@]5(O)C4CC[C@]3(O)C2)OC(C)C1O` (some centres undefined) the Potency was 1.3 µM (active).
In the case of `COc1cccc(C(=O)N2C[C@H]3C[C@@H](C2)c2cccc(=O)n2C3)c1`, the “activity change, negative = growth inhibition” value is reported as 3.04%.
In the case of `COCCNC(=O)CN1C2CCC1CC(O)(c1cccnc1)C2` (centres undefined), the “activity change, negative = growth inhibition” value is reported as 12.8%.
`CCCCC/C=C\C/C=C\C/C=C\C/C=C\CCCCCC(=O)NCCO` showed an activity change, negative = growth inhibition of -4.85% [at 4.12 µM].
For `C=CCn1c(O)c(/C=N/N2CCOCC2)c(=O)[nH]c1=S`, the “activity change, negative = growth inhibition” value was -0.159%.
